Only some compounds are listed: those with a hit (about 10% of all), similar ones and a draw of the others.
FLuc inh: Firefly luciferase inhibition profiling of diverse chemical library using quantitative high-throughput screening | Luciferin 4-monooxygenase (Photinus pyralis), P08659 | purified P. pyralis luciferase, luminescence, biochemical | Potency, µM (titrated, usually from 115 µM), usual class: inhibitors | 76,000 tested, 2.5% active | AID 1347043, 2019; also: nearly all actives have a fitted effect of over 65% in size
Target sequence (P08659 whole entry, looked up): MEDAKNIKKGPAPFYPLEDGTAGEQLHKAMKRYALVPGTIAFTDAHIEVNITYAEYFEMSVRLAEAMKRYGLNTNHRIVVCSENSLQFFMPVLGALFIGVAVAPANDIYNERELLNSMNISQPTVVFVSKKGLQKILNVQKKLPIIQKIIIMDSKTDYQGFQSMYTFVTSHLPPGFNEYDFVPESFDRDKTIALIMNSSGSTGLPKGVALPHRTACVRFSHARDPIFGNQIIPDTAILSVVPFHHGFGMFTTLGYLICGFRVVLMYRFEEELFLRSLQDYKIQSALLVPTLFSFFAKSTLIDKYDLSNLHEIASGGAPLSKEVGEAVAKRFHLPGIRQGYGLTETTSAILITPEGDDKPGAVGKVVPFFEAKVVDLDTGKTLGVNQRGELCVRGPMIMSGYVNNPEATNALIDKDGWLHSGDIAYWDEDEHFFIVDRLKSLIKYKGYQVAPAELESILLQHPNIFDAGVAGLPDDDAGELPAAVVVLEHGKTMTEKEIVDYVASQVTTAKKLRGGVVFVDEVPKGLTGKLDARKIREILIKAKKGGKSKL
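Luminescence read by CCD imaging after purified firefly luciferase (10nM final) was added to substrate buffer holding 10uM D-luciferin and 10uM ATP, pH 7.5, pre-dosed with compound.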
hNpr1 antagonist: Natriuretic polypeptide receptor (hNpr1) antagonism - Primary qHTS; Atrial natriuretic peptide receptor 1 (Homo sapiens), P16066; HEK293 hNpr1 GloSensor cGMP, ANP-stimulated luminescence; Potency, µM (series often up to 46.3 µM), for inactives: at the top dose activity change, negative = inhibition, actives largely listed as inhibitors; 76,000 tested, 1.6% active; AID 1347048, 2019; calls by dose curve; also: nearly all actives have a fitted effect of over 60% in size
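Compound pre-incubated 30 min at room temperature on GloSensor-loaded HEK293 cells stably carrying hNpr1 and the pGS-40F cGMP biosensor. Stimulation uses hNppA at 0.1 nM final; luminescence is taken at baseline and 20 min post-agonist.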
HEK cytotox: Cytotoxic Profiling in HEK 293 Cell Line of Diverse Libraries Using Quantitative High-Throughput Screening. HEK 293 viability, ATP luminescence (CellTiter-Glo), 48-72 h. Potency, µM (doses to about 115 µM), for the others: at the highest dose activity change, negative = cytotoxicity, usual class: inhibitors. 94,000 tested, 6.6% active; also: nearly all actives have a fitted effect of over 60% in size
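Luminescence from cellular ATP, measured with CellTiter-Glo, indicates HEK 293 viability. Cells plated at 250 cells/well are treated with compound for 48 or 72 hr at 37 degree Celsius before reagent addition.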
NIH3T3 tox: Cytotoxic Profiling in NIH 3T3 Cell Line of Diverse Libraries Using Quantitative High-Throughput Screening; NIH 3T3 viability, CellTiter-Glo ATP luminescence, 48-72 h; Potency, µM (top dose mostly 96.7 µM), for inactives: at the highest dose activity change, negative = cytotoxicity, usual class: inhibitors; 94,000 tested, 4.3% active; AID 1345082, 2018; also: nearly all actives have a fitted effect of over 55% in size
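Viability of NIH 3T3 cells after 48 or 72 hr compound treatment at 37 °C was assessed by CellTiter-Glo, with luminescence imaged following a 10 min room-temperature step.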
GPT2 inh: Primary qHTS assay for inhibitors of Glutamate pyruvate transaminase 2 (GPT2). AID 1671188, 2021. Potency, µM (highest dose often 57.7 µM), for the others: top-dose activity change, negative = inhibition, most hits filed as inhibitors. Recombinant GPT2, coupled pyruvate oxidase/HRP Amplex Red fluorescence. 100,000 tested, 0.25% active; also: nearly all actives have a fitted effect of over 60% in size
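Fluorescence read-out: pyruvate from GPT2 turnover coupled to pyruvate oxidase, HRP and Amplex Red (0.2mM ThPP, 0.2U/mL PO and HRP, 50uM Amplex final). Substrates 250uM a-KG, 2mM L-alanine; enzyme 10ng/uL; 30 min RT.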
* = called active by the depositor; i = inactive; u = inconclusive; x = no result given; [ ] = another dose, or the depositor's remark. Unless noted, calls follow the shape of the dose curve; as a rule, active = well fitted curve in the direction sought with a large enough effect; inconclusive = small, poorly fitted or top-dose-only effect, or another doubt; inactive = no such curve, though single readings can be large; an effect the other way counts as inactive or inconclusive. % is scaled to controls: 0 for no effect and ±100 for the full control effect; potency is read from the fitted curve at half-maximal effect.

SMILES | FLuc inh | hNpr1 antagonist | HEK cytotox | NIH3T3 tox | GPT2 inh
COc1ccc(S(=O)(=O)N2C[C@@H]3C[C@H](C2)c2c(NC(=O)c4ccc5c(c4)OCO5)ccc(=O)n2C3)cc1 | i | -3% | u | u | -11%
CCCNC(=O)N1CCN2C(=O)c3cc(-c4ccccc4F)ccc3NC(=O)[C@@H]2C1 | i | -2%[70.6 µM] | 100µM* | u | i
CC(C)C[C@@H]1N[C@H](C(=O)NCCN(C)C)Cc2c[nH]c3cccc1c23 | i | 1%[70.6 µM] | 100µM* | 56µM* | i
Cc1cn2nc(C(=O)NCc3ccc(F)cc3F)cc2c(N2CCSCC2)n1 | i | -19% | u | -19% | i
Cc1ccc(C(=O)N2CCCN(c3cc(-c4ccc(C)c(C)c4)[nH]n3)CC2)cc1C | i | -11% | 35µM* | u | u
c1ccc2sc(N3CCN(Cc4cc5n(n4)CCCNC5)CC3)nc2c1 | i | 0% | -14% | -20% | -39%
C=CCNC(=O)N[C@H]1C[C@@H](C(=O)N[C@H](Cc2c[nH]c3ccccc23)C(N)=O)N(C(=O)C2CC2)C1 | i | 6% | -2% | 3% | i
CC(=O)Nc1ccc(NC(=O)Cn2c(C)cc3nc4n(c(=O)c32)CCCCC4)cc1 | i | u | 11% | i | -6%
Cc1nc(CN2C(=O)OC3(CCN(Cc4ccc(C(C)C)cc4)CC3)C2(C)c2ccccc2)cs1 (configuration not stated) | i | 3% | u | 45µM* | -13%
O=C(C[C@@H]1CCNC[C@@H]1Cc1cc(CSc2ccccc2)on1)NCc1cccs1 | i | 0% | u | u | -1%
O=[S+]([O-])(c1ccccc1)N1CCc2nc(C3CC3)nc(-c3ccc(Cl)cc3)c2C1 | i | 0% | -20% | -1% | 3%
O=C1NC(=NC2CCCCC2)C2(CCN(Cc3cccnc3)C2)N1c1cccnc1 (configuration not stated) | x | x | i | 40µM* | i
O=C(Nc1ccc2c(N3CCCC3)ncnc2c1)c1cc(F)ccc1F | i | -16% | u | u | -18%
CC(O)=C(C#N)C(=O)Nc1ccc(C(F)(F)F)cc1 | x | x | x | x | i
COc1ccc(C(=O)N2CCc3nc(C4CC4)nc(-c4ccc(OC)cc4)c3CC2)cc1 | x | x | u | u | -3%
Cc1ccc(C)c(-c2cc3c(=O)n(CCNC(=O)c4ccc(F)cc4Cl)ccn3n2)c1 | i | -19% | 40µM* | 32µM* | i
Fc1ccccc1-c1noc(N2CCOCC2)n1 | 32µM* | -14% | u | -18% | -3%
COc1ccc(C(=O)N2CCC(c3n[nH]c(=O)n3-c3ccc(C)cc3)CC2)cn1 | i | 0% | -4% | 28µM* | i
COc1ccc(-c2nc(C)nc3c2CN(C(=O)N(C)C)CC3)cc1 | x | x | i | -8% | i
CSc1cccc(NC(=O)C2CCN(c3cnc4nccnc4c3)CC2)c1 | i | -2% | 8.9µM* | 6.3µM* | -2%
CN1C(=O)C2(CCN([S+](=O)([O-])c3cccs3)C2)c2ccccc21 (configuration not stated) | i | 18% | u | -11% | 3%
COc1cccc(-c2cc(C(=O)N3CCCCC3)c3cnn(C)c3n2)c1 | x | x | -11% | -18% | x
CCOc1ccc(NC(C)=O)cc1 | x | x | x | x | i
Cc1ccc(Nc2ccnc(N3CCCC(C(=O)N4CCN(c5ncccn5)CC4)C3)n2)cc1 (configuration not stated) | x | x | 20µM* | u | -10%
COc1ccccc1Nc1ccnc(N2CCC[C@H]2C(=O)NC(C)C)n1 | x | x | i | 4% | i
SMILES | FLuc inh | hNpr1 antagonist | HEK cytotox | NIH3T3 tox | GPT2 inh
CC1(COc2cccnc2)COc2ccc(C(=O)Nc3cccc(Cl)c3)cc2N1 (configuration not stated) | u | 28µM* | 22µM* | u | u
O=C1NC2(CCCN([S+](=O)([O-])c3ccsc3)C2)COc2ccccc21 (configuration not stated) | i | 10% | u | u | u
COc1cccc(CC(=O)N2CCCCCNC(=O)[C@@H]3CCCC[C@@H]32)c1 | i | 0% | i | -2% | i
COC(=O)c1ccc(CN2C(=O)[C@@H]3C[C@@H](O)CN3C3(CN(Cc4ccc(OC)c5ccccc45)C3)C2=O)cc1 | i | -9% | u | 79µM* | -11%
Cc1cc(C)c(CNC(=O)c2nc(-c3ccc(F)cc3)cc3c2ccn3C(C)C)c(=O)[nH]1 | i | 3%[70.6 µM] | 50µM* | 45µM* | i
COc1ccc(NC(=O)N2CCc3c(C(=O)NCCCN(C)C)cccc32)cc1 | 35µM* | -1% | -7% | -5% | -3%
O=C(C1CCC1)N1CCC(N2CC3CC(C2)[C@H]2CCCC(=O)N2C3)CC1 (some centres not stated) | i | -2% | 6% | i | 4%
OC1(c2cnc(CN3CCC3)s2)CCNCC1 | i | -8%[70.6 µM] | -11%[230 µM] | -2%[230 µM] | -2%[88.5 µM]
O=C(NCc1ccc(F)cc1)c1cc(-c2ccc(Cl)cc2Cl)c2nncn2n1 | x | x | 89µM* | 45µM* | i
Cc1ccc(C(=O)NC[C@H]2O[C@@H](CC(=O)NCCN3CCOCC3)[C@H](O)[C@@H]2O)cc1 | i | -1%[70.6 µM] | -9%[172 µM] | -7%[174 µM] | -10%[88.5 µM]
Cc1ccc2c(C)c(C(=O)N(C)CCOc3ccccc3)oc2c1C | 40µM* | 1% | u | -17% | u
O=C(NCc1ccccc1F)C1CCN(c2ccnc3ccnn23)CC1 | x | x | 16µM* | u | 3%
O=C(NCc1cccc(C(F)(F)F)c1)c1ccc2nnc(-c3cccc(C(F)(F)F)c3)n2c1 | x | x | u | u | -21%
COc1ccc(NC(=O)Nc2ccc(C)n(CC(=O)N3CCCN(C)CC3)c2=O)cc1 | u | -8% | 0% | i | 5%
O=C(O)c1ccc(-c2cnccn2)cc1 | x | x | -3%[230 µM] | 5%[174 µM] | -9%[88.5 µM]
O=C(NCc1ccccn1)C1CCCN(c2nc3ncccc3o2)C1 (configuration not stated) | i | 11%[70.6 µM] | -2%[172 µM] | -21%[138 µM] | -7%[88.5 µM]

High-throughput results deposited in PubChem by National Center for Advancing Translational Sciences (NCATS).
